# Experimental data: PubChem BioAssay (Tox21)
# “And” between values parts separate entries of the source, which are not always exact repeats. Identical values can stand only once. Results filed as inconclusive are left out. Unmarked numbers belong to inactive results. The source made the active and inactive calls. Calls come from the whole dose curve; as a rule, active = well fitted cell-killing curve with a large enough effect in the repeat runs; inconclusive = weak or mixed curves, or effect the other way; inactive = no such curve, though single readings can be large or run the other way.
# Experiment: qHTS assay to identify small molecule agonists of the vitamin D receptor (VDR) signaling pathway - cell viability counter screen (AID 743224); note: nearly all actives have a fitted effect of over 50% in size
# Conditions: VDR-bla HEK293T viability, CellTiter-Glo luminescence, 16 h; series mostly up to 62.6 µM; activity change, negative = cytotoxicity: at the top concentration
# Description: U.S. Tox21 Program National Center for Advancing Translational Sciences [NCATS] NIH Chemical Genomics Center [NCGC] U.S. Environmental Protection Agency [EPA] National Institutes of Environmental Health Sciences [NIEHS] National Toxicology Program [NTP] U.S. Food and Drug Administration [FDA] Tox21 Assay Overview: The vitamin D receptor (VDR), a member of nuclear hormone receptor superfamily, plays a critical role in calcium homeostasis and bone metabolism. It is also involved in cell differentiation and growth, and thrombogenicity. […] The cytotoxicity of the Tox21 compound library against the VDR-bla cell line was tested in parallel by measuring the cell viability using CellTiter-Glo assay (Promega, Madison, WI) in the same wells.
# Tox21 Assay Protocol Summary: VDR-bla cells were dispensed at 2,000 cells/6 uL/well into black wall/clear-bottom 1536-well plates using a Multidrop Combi (Thermo Fisher Scientific, Waltham, MA) dispenser. After the assay plates were incubated at a 37C and 5% CO2 for 4 h, 23 nL of compounds dissolved in DMSO, positive controls or DMSO only was transferred to the assay plate by a Pintool station (Kalypsys, San Diego, CA). The plates were incubated at 37C and 5% CO2 for 16 h. After 1 uL of LiveBLAzerTM B/G FRET substrate was added using a Bioraptr Flying Reagent Dispenser (FRD) workstation (Beckman Coulter, Indianapolis, IN, USA), the plates were incubated at room temperature for 2 h, and fluorescence intensity was measured by an Envision plate reader (PerkinElmer, Shelton, CT). For cell viability readout that measures cytotoxicity, 3 ul/well of CellTiter-Glo reagent was added into the assay plates using a FRD. After 30 min incubation at room temperature, the luminescence intensity in the plates was measured using a ViewLux (PerkinElmer) plate reader.
# % is set by controls: 0 for no effect and ±100 for the full control effect; potency is the fitted concentration of half-maximal effect.
Structure (SMILES),Potency,"activity change, negative = cytotoxicity"
O=C(c1ccc(O)cc1O)c1ccc(O)cc1O,inactive,–
CC1=C(/C=C/C(C)=C/C=C/C(C)=C/C=O)C(C)(C)CCC1,15.4 µM (active),–
O=C(O)c1ccc(Cl)c(Cl)c1,–,21.1%
CN(C)[C@@H]1C(=O)C(C(N)=O)=C(O)[C@@]2(O)C(=O)C3=C(O)c4c(O)ccc(Cl)c4[C@@H](O)[C@H]3C[C@@H]12,–,0.133%
CC/C(=C(\c1ccc(O)cc1)c1ccc(OCCN(C)C)cc1)c1ccccc1,17.4 µM (active),–
[Cl][Au]([Cl])[Cl],3.89 µM (active),–
Oc1cccc2cc3cccc(O)c3c(O)c12,–,-1.64% [at 81.1 µM]
N/C(=N\N=C\c1ccc(Cl)cc1)N/N=C/c1ccc(Cl)cc1,26.6 µM (active),–
C[C@]12CCC(=O)C=C1CC[C@@H]1[C@@H]2[C@@H](O)C[C@@]2(C)[C@H]1CC[C@]2(O)C(=O)COC(=O)CCC(=O)O,–,7.04%
O=c1[nH]sc2ccccc12,12.3 µM (active),–
CC(=O)N1CCN(c2ccc(OC[C@H]3CO[C@](Cn4ccnc4)(c4ccc(Cl)cc4Cl)O3)cc2)CC1,21.9 µM (active),–
Cc1cccc2c1cc1ccc3cccc4ccc2c1c34,–,-0.637% [at 81.1 µM]
Cc1onc(-c2ccccc2Cl)c1C(=O)N[C@@H]1C(=O)N2[C@@H]1SC(C)(C)[C@@H]2C(=O)O,–,27.1%
CC(C)CCCCCCCCCCCCCCC(=O)O,–,5.68%
CC(C)(C)CC(C)(C)c1ccc(OCCOCC[N+](C)(C)Cc2ccccc2)cc1,38.9 µM (active) and 26.6 µM (active),–
O=C1CCCc2c1cc1ccc3cccc4ccc2c1c34,–,-6.14% [at 81.1 µM]
CO[Si](CCCNc1ccccc1)(OC)OC,–,-1.36%
COc1ccc(C(=O)/C(Br)=C\C(=O)O)cc1,–,-12.1%
C=C(C)C(=O)OCC[N+](C)(C)C,–,2.63%
CCCCCCCCn1sc(Cl)c(Cl)c1=O,2.75 µM (active),–

Structure (SMILES),Potency,"activity change, negative = cytotoxicity"
CC(C)=CCOc1ccc(/C=C/C(=O)c2ccc(OCC=C(C)C)cc2OCC(=O)O)cc1,–,-0.0345%
CCC(N)(CO)CO,–,16.4% [at 81.1 µM]
CCCCCCCC/C=C\CCCCCCCCOCCO,25.4 µM (active),–
COc1c(C)c2c(c(O)c1C/C=C(\C)CCC(=O)O)C(=O)OC2,–,-18%
O=C(O)c1cc(O)c2c(c1)C(=O)c1cccc(O)c1C2=O,–,12.3% [at 81.1 µM]
C[n+]1cc2c3c(ccc2c2ccc4cc5c(cc4c21)OCO5)OCO3,0.58 µM (active),–
CCCCc1oc2ccc(NS(C)(=O)=O)cc2c1C(=O)c1ccc(OCCCN(CCCC)CCCC)cc1,26.6 µM (active),–
CCCCCCCCCCCC[N+](C)(C)CCCCCCCCCCCC,19.5 µM (active),–
CCOC(=O)/C=C(C)/C=C/C=C(C)/C=C/c1c(C)cc(OC)c(C)c1C,–,-1.73%
Cc1cc(N)c(S(=O)(=O)O)cc1Cl,–,19.7% [at 81.1 µM]
Clc1ccc2cc3ccccc3cc2c1,–,-0.664%
C=CC(=O)OCCn1c(=O)n(CCOC(=O)C=C)c(=O)n(CCOC(=O)C=C)c1=O,49 µM (active),–
[Cl][Bi]([Cl])([c]1ccccc1)([c]1ccccc1)[c]1ccccc1,3.87 µM (active),–
On1ccccc1=S,0.61 µM (active),–
CCN(C(=O)N(CC)c1ccccc1)c1ccccc1,–,-22.3%
CCC1OCC(COc2ccc(Oc3ccccc3)cc2)O1 (stereo not given),49 µM (active),–
C1CCCC1,–,-1.4%
Cc1cc(O)c(C(C)(C)C)cc1Sc1cc(C(C)(C)C)c(O)cc1C,4.36 µM (active),–
C=CC(=O)OCC(CO)(COCC(COC(=O)C=C)(COC(=O)C=C)COC(=O)C=C)COC(=O)C=C,3.84 µM (active),–
CS(=O)(=O)CCNCc1ccc(-c2ccc3ncnc(Nc4ccc(OCc5cccc(F)c5)c(Cl)c4)c3c2)o1,29.8 µM (active),–
